Test results reported in PubChem BioAssay (NCATS).
Records with an inconclusive call do not appear. A number with no mark means an inactive call. Calls of active or inactive are those of the source. Calls follow the shape of the dose curve; as a rule, active = well fitted inhibition curve with a large enough effect; inconclusive = small, poorly fitted or top-dose-only effect; inactive = flat fitted curve, though single readings scatter.
% is scaled to controls: 0 for no effect and ±100 for the full control effect; potency is read from the fitted curve at half-maximal effect.

What follows are molecules tested on CRL-7250 (assay: Cytotoxic Profiling of Annotated Libraries Using Quantitative High-Throughput Screening (AID 1296008; also: nearly all actives have a fitted effect of over 60% in size)). Conditions: Five cell lines viability, CellTiter-Glo ATP luminescence, 48-72 h; max response: active compounds read low.
In short: (§1)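 Cytotoxicity was measured as CellTiter-Glo ATP luminescence, read after 10 min at room temperature. Compound treatment of the cells lasted 48 or 72 hr at 37 degrees Celsius in a qHTS format.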
In the case of `COc1cc(C[C@H]2C(=O)OC[C@@H]2Cc2ccc(OC)c(OC)c2)ccc1O`, the Potency is reported as 0.508 µM (active).
`Nc1ncnc2c1nc(Cl)n2C1OC2COP(=O)(O)OC2C1O` (configuration not stated) was tested, and the Potency was 6.51 µM (active).
In the case of `C=C1C(=O)O[C@@H]2C(OC(=O)/C(C)=C\C)/C(C)=C\C(=O)/C=C(\C)C[C@H](O)[C@@H]12` (some centres not stated), the Potency is reported as 10.1 µM (active).
Work on `Cc1noc(-c2ccc(-c3ccc(CC(=O)O)cc3)cc2)c1NC(=O)O[C@H](C)c1ccccc1Cl` yielded a max response of -11.1%.
For `CN1CCN(C2CCN(C(=O)Nc3cc(Oc4ccc(NC(=O)C5(C(=O)Nc6ccc(F)cc6)CC5)c(F)c4)ccn3)CC2)CC1`, the Potency was 9.2 µM (active).
In the case of `Cc1[nH]c2ccc(F)cc2c1-c1nc2c3cccnc3c3ncccc3c2[nH]1`, the Potency is reported as 3.66 µM (active).
In the case of `c1ccc(-c2ccc(CNc3nc(-c4ccccn4)nnc3-c3ccccc3)cc2)cc1`, the Potency is reported as 5.8 µM (active).
`N#Cc1ccc(O[C@@H]2c3ccccc3C[C@H]2N2CCC[C@@H](N)C2)c(Cl)c1` was tested, and the max response was -27.9%.
`CNC(=O)[C@@H](c1ccccc1)N1CCc2cc(OC)c(OC)cc2[C@@H]1CCc1ccc(C(F)(F)F)cc1` showed a max response of -4.36%.
In the case of `C=C(C)C(=O)O[C@H]1[C@H]2C(=C)C(=O)O[C@@H]2C[C@@H](C)[C@@H]2O[C@@H]2C(=O)[C@](C)(O)[C@@H]1OC(=O)C(=C)C`, the Potency is reported as 7.09 µM (active).

What follows are molecules tested on HEK293 in the same assay as above. Conditions: Five cell lines viability, CellTiter-Glo ATP luminescence, 48-72 h; max response: active compounds read low.
In short: as §1
For `C=CC(=O)Nc1cccc(Nc2nc(Nc3ccc(OCCOC)cc3)ncc2F)c1`, the Potency was 8.2 µM (active).
In the case of `C=C1C(=O)O[C@H]2C3=C(C)CCC[C@]3(C)C(=O)C[C@@H]12`, the Potency is reported as 5.8 µM (active).
With `C#CC(=O)N(c1ccc(OC)cc1OC)C(C(=O)NCC(=O)OCC)c1cccs1` (configuration not stated) the Potency was 0.259 µM (active).
In the case of `Cn1nc(-c2ccc(C(F)(F)F)cc2)nc2c(=O)n(C)c(=O)nc1-2`, the Potency is reported as 6.51 µM (active).
For `COC1CC(O[C@H]2CC[C@]3(C)C4CC[C@]5(C)C(C6=CC(=O)OC6)=CCC56OC46CC[C@@H]3C2)OC(C)C1O[C@@H]1O[C@H](CO[C@@H]2O[C@H](CO)[C@@H](O)[C@H](O)[C@H]2O)[C@@H](O)[C@H](O)[C@H]1O` (some centres not stated), the Potency was 1.74 µM (active).
With `COC(=O)C1=COC(O[C@@H]2O[C@H](CO[C@@H]3O[C@H](COC(=O)/C=C\c4ccc(O)cc4)[C@@H](O)[C@H](O)[C@H]3O)[C@@H](O)[C@H](O)[C@H]2O)C2C(CO)=CCC12` (some centres not stated) the max response was -82.6%.
Molecule `C[C@H](Nc1ncnc2nc[nH]c12)c1cc2cccc(Cl)c2c(=O)n1-c1ccccc1` has a max response of -90.1%.
`O=S(=O)(Nc1cc(Cl)c(Oc2cnc3ccccc3c2)c(Cl)c1)c1ccc(Cl)cc1Cl` was tested, and the max response was -18.7%.
`C[C@@H]1CN(CC(=O)N2CC(C)(C)c3ncc(Cc4ccc(F)cc4)cc32)[C@@H](CN2CCOC[C@H]2C)CN1` gave a max response of -21.9%.
With `Cc1nc(C#Cc2ccnc(Cl)c2)c(C)n1-c1ccc(F)cc1` the Potency was 7.31 µM (active).
`O=C(Nc1cccnn1)N1CCN(c2nccc(-c3ccc(F)c(F)c3)n2)CC1` showed a max response of -4.09%.
With `O=C1NC(=O)C(c2cnc3ccccn23)=C1c1cn2c3c(cc(F)cc13)CN(C(=O)N1CCCCC1)CC2` the Potency was 0.295 µM (active).
For `Cc1cc2c(F)c(Oc3ncnn4cc(OCC(C)OC(=O)C(C)N)c(C)c34)ccc2[nH]1` (configuration not stated), the Potency was 6.51 µM (active).
For `Cc1cc(Nc2nc(-c3ccccc3)nc3ccccc23)n[nH]1`, the Potency was 7.31 µM (active).
`CCOc1cc(C(C)(C)C)ccc1C1=N[C@@](C)(c2ccc(Cl)cc2)[C@@](C)(c2ccc(Cl)cc2)N1C(=O)N1CCN(CC(=O)N2CCOCC2)CC1` was tested, and the Potency was 4.17 µM (active).
For `COC1CC(O[C@H]2CC[C@]3(C)C4CC[C@@]5(C)C(=O)[C@]4(CC[C@@H]3C2)CC[C@@H]5C2=CC(=O)OC2)OC(C)C1OC1OC(COC2OC(CO)C(O)C(O)C2O)C(O)C(O)C1O` (some centres not stated), the Potency was 1.23 µM (active).
For `COc1cc(C(N)=O)nc(-c2ccccn2)c1O`, the max response was -3.89%.
`O=C(NO)c1cnc(N2CCN(S(=O)(=O)c3ccc4ccccc4c3)CC2)nc1` was tested, and the max response was -106%.
With `CC1CCCC[C@H]2C(=O)C=C[C@H](O)[C@@H]2CC(=O)O1` (some centres not stated) the Potency was 1.64 µM (active).
With `Cc1[nH]c(/C=C2\C(=O)Nc3ccc(S(=O)(=O)N(C)c4cccc(Cl)c4)cc32)c(C)c1C(=O)N1CCN(C)CC1` the Potency was 6.51 µM (active).
In the case of `C=C1C(=O)O[C@@H]2[C@H]1CC(=O)[C@H](C)[C@@](O)(C(=O)/C=C/C)[C@H]2OC(=O)C(C)CC` (some centres not stated), the Potency is reported as 2.86 µM (active).
Work on `Cc1cccc(-c2[nH]ncc2-c2ccnc3ccccc23)n1` yielded a max response of -23.7%.
In the case of `Cc1cc2c(cc1N1C(=O)c3cccc4c(CCCO)ccc(c34)C1=O)n(C)c(=O)n2C`, the max response is reported as -71.7%.
`Cc1cc(C(=O)Nc2cc(Nc3ccc4c(/C=C/c5ccccn5)n[nH]c4c3)ccc2F)n(C)n1` was tested, and the Potency was 11.6 µM (active).
With `CC1CCC/C=C/C(=O)c2c(O)cc(O)cc2CC(=O)O1` (configuration not stated) the Potency was 4.11 µM (active).
In the case of `C=C1CC2OC(=O)C(=C)C2C(OC(=O)/C(C)=C\C)CC2(C)OC1=CC2=O` (configuration not stated), the Potency is reported as 2.86 µM (active).
`CC(C)(O)/C=C/C(=O)[C@](C)(O)[C@H]1[C@H](O)C[C@@]2(C)[C@@H]3CC=C4[C@@H](C[C@H](O[C@@H]5O[C@H](CO)[C@@H](O)[C@H](O)[C@H]5O)C(=O)C4(C)C)[C@]3(C)C(=O)C[C@]12C` was tested, and the max response was -10.4%.
With `COc1cc(C[C@H]2C(=O)OC[C@@H]2Cc2ccc(OC)c(OC)c2)ccc1O` the Potency was 1.01 µM (active).
With `Nc1ncnc2c1nc(Cl)n2C1OC2COP(=O)(O)OC2C1O` (configuration not stated) the Potency was 1.64 µM (active).
For `C=C1C(=O)O[C@@H]2C(OC(=O)/C(C)=C\C)/C(C)=C\C(=O)/C=C(\C)C[C@H](O)[C@@H]12` (some centres not stated), the Potency was 2.55 µM (active).
With `Cc1noc(-c2ccc(-c3ccc(CC(=O)O)cc3)cc2)c1NC(=O)O[C@H](C)c1ccccc1Cl` the max response was -3.72%.
In the case of `CN1CCN(C2CCN(C(=O)Nc3cc(Oc4ccc(NC(=O)C5(C(=O)Nc6ccc(F)cc6)CC5)c(F)c4)ccn3)CC2)CC1`, the Potency is reported as 13 µM (active).
`Cc1[nH]c2ccc(F)cc2c1-c1nc2c3cccnc3c3ncccc3c2[nH]1` was tested, and the Potency was 4.61 µM (active).
For `c1ccc(-c2ccc(CNc3nc(-c4ccccn4)nnc3-c3ccccc3)cc2)cc1`, the Potency was 5.17 µM (active).
With `N#Cc1ccc(O[C@@H]2c3ccccc3C[C@H]2N2CCC[C@@H](N)C2)c(Cl)c1` the Potency was 20.6 µM (active).
With `CNC(=O)[C@@H](c1ccccc1)N1CCc2cc(OC)c(OC)cc2[C@@H]1CCc1ccc(C(F)(F)F)cc1` the Potency was 16.4 µM (active).
In the case of `C=C(C)C(=O)O[C@H]1[C@H]2C(=C)C(=O)O[C@@H]2C[C@@H](C)[C@@H]2O[C@@H]2C(=O)[C@](C)(O)[C@@H]1OC(=O)C(=C)C`, the Potency is reported as 2.52 µM (active).
